# Measurements from article PMC7862700, “An all-to-all approach to the identification of sequence-specific readers for epigenetic DNA modifications on cytosine”.
# Experiments:
# Experiment in all cases: DAPPL (digital affinity profiling via proximity ligation, sequencing); 10 mM Tris-HCl pH 7.5, 50 mM NaCl, 1 mM DTT, 4% glycerol, room temperature, 30 min; GST-TFs on glutathione beads, 16-mer random dsDNA library, 0.1% formaldehyde crosslink after washing; high values mean tight binding
# FLI1 = molecular target: T1, FLI1 (Homo sapiens, UniProt Q01543 1-452); conditions: protein: recombinant; tags: N-terminal GST; dsDNA, one strand shown
# T1 sequence: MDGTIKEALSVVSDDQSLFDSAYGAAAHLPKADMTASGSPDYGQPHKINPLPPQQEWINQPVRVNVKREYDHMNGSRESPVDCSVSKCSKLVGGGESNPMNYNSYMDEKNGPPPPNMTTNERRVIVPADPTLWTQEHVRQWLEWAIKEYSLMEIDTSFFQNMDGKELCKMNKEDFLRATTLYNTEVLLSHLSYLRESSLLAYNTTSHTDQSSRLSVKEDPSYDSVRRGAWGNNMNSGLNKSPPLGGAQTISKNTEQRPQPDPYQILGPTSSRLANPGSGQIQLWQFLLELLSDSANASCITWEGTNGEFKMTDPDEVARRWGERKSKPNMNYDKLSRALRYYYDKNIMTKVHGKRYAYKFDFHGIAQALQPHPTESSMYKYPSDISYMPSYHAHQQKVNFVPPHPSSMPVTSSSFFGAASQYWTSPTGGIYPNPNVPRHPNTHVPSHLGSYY
# Outline: (§1)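 Pools of DNA-barcoded human transcription factors, expressed in yeast as GST fusions on glutathione beads and combined with a tag-only sample, were incubated with 200 nmole of a 16-mer random double-stranded DNA library. Incubation took 30 min at room temperature in Tris/NaCl/DTT/glycerol buffer and was followed by washing, 0.1% formaldehyde crosslinking, proximity ligation (BsaI/T4 ligase, 1 h, 37 °C), PCR amplification and sequencing on an Illumina NextSeq500. Binding signal is the ratio of a hexamer's read frequency for a factor to its frequency for the tag-only sample.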
# ELK1 = molecular target: T2, ELK1 (Homo sapiens, UniProt P19419 1-428); conditions: protein: recombinant; tags: N-terminal GST; dsDNA, one strand shown
# T2 sequence: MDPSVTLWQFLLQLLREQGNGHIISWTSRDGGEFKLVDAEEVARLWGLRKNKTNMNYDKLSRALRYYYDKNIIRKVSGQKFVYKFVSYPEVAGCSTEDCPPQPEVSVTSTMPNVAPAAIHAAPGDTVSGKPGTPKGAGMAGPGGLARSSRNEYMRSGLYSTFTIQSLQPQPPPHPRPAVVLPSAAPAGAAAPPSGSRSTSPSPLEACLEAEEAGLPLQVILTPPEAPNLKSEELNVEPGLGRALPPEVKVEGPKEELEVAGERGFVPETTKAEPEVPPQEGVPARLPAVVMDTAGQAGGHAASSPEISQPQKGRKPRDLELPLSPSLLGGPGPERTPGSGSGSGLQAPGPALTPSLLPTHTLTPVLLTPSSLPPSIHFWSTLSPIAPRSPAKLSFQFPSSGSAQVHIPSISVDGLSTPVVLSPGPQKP
# Outline: as §1
# GABPA = molecular target: T3, GABPA (Homo sapiens, UniProt Q06546 1-454); conditions: protein: recombinant; tags: N-terminal GST; dsDNA, one strand shown
# T3 sequence: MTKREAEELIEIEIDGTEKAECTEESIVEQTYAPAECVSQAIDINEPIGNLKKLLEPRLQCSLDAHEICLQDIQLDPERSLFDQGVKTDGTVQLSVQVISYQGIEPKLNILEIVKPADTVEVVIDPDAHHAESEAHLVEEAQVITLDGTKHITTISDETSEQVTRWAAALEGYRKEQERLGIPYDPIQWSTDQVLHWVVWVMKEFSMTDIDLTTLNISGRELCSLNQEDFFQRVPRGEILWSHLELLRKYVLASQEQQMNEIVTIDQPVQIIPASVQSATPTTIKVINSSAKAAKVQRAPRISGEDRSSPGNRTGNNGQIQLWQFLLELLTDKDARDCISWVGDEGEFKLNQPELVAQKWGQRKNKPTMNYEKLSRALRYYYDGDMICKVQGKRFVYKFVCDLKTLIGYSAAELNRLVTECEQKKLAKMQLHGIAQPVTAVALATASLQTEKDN
# Outline: as §1
# ERG = molecular target: T4, ERG (Homo sapiens, UniProt P11308 1-479); conditions: protein: recombinant; tags: N-terminal GST; dsDNA, one strand shown
# T4 sequence: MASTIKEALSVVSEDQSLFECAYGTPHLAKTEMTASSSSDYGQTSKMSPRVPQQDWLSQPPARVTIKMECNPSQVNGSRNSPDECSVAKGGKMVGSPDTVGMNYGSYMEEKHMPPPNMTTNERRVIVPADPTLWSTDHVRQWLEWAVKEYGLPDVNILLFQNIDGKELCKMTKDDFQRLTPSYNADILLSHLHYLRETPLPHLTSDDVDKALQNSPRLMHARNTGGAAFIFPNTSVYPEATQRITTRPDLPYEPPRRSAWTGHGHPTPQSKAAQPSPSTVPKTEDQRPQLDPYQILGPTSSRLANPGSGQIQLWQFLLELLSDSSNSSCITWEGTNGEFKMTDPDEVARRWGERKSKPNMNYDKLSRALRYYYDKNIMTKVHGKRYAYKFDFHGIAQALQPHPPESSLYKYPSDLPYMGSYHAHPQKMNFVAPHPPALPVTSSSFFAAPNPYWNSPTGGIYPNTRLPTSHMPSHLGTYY
# Outline: as §1
# ELF1 = ELF1 (Homo sapiens, UniProt P32519 1-619); conditions: protein: recombinant; tags: N-terminal GST; dsDNA, one strand shown
# Outline: as §1
# EHF = molecular target: T5, EHF (Homo sapiens, UniProt Q9NZC4 1-300); conditions: protein: recombinant; tags: N-terminal GST; dsDNA, one strand shown
# T5 sequence: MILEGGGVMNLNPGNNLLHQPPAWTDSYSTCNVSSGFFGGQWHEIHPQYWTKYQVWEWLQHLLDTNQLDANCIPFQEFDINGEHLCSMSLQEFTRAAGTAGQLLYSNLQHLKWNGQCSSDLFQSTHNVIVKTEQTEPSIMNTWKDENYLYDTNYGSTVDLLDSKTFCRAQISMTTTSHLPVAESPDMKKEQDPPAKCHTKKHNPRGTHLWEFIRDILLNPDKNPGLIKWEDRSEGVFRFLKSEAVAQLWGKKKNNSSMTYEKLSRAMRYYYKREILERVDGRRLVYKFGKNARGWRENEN
# Outline: as §1
# SPI1 = SPI1 (Homo sapiens, UniProt P17947 1-270); conditions: protein: recombinant; tags: N-terminal GST; dsDNA, one strand shown
# Outline: as §1
# SPIB = SPIB (Homo sapiens, UniProt Q01892 1-262); conditions: protein: recombinant; tags: N-terminal GST; dsDNA, one strand shown
# Outline: as §1
# ELK3 = molecular target: T6, ELK3 (Homo sapiens, UniProt P41970 1-407); conditions: protein: recombinant; tags: N-terminal GST; dsDNA, one strand shown
# T6 sequence: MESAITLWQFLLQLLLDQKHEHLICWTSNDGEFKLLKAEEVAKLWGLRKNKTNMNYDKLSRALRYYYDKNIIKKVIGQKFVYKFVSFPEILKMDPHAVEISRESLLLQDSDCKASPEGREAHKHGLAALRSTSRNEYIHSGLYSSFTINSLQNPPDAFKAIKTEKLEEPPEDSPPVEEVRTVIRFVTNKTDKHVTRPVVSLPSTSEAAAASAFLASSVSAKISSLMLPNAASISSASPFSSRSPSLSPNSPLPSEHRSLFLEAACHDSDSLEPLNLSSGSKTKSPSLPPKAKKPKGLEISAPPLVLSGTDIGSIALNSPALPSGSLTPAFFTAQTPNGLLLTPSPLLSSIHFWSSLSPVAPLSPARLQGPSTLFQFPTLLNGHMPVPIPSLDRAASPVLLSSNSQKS
# Outline: as §1
# FEV = molecular target: T7, FEV (Homo sapiens, UniProt Q99581 1-238); conditions: protein: recombinant; tags: N-terminal GST; dsDNA, one strand shown
# T7 sequence: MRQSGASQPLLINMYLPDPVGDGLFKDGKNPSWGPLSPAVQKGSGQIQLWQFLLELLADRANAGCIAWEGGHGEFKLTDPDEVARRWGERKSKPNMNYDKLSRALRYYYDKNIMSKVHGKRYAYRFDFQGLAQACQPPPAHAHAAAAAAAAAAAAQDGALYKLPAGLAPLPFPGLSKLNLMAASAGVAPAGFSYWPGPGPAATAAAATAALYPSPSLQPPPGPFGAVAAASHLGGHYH
# Outline: as §1
# ETV5 = ETV5 (Homo sapiens, UniProt P41161 1-510); conditions: protein: recombinant; tags: N-terminal GST; dsDNA, one strand shown
# Outline: as §1
# HSF1 = HSF1 (Homo sapiens, UniProt Q00613 1-529); conditions: protein: recombinant; tags: N-terminal GST; chain copies: 3; dsDNA, one strand shown
# Outline: as §1
# SPIC = molecular target: T8, SPIC (Homo sapiens, UniProt Q8N5J4 1-248); conditions: protein: recombinant; tags: N-terminal GST; dsDNA, one strand shown
# T8 sequence: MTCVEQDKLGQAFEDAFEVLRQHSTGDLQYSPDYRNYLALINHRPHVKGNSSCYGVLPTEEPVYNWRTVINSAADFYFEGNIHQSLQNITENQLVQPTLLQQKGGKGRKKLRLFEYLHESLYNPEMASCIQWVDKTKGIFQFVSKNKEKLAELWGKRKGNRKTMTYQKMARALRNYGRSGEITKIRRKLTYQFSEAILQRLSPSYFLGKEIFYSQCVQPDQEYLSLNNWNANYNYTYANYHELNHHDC
# Outline: as §1
# ELF4 = ELF4 (Homo sapiens, UniProt Q99607 1-663); conditions: protein: recombinant; tags: N-terminal GST; dsDNA, one strand shown
# Outline: as §1
# ELK4 = molecular target: T9, ELK4 (Homo sapiens, UniProt P28324-2 1-405); conditions: protein: recombinant; tags: N-terminal GST; dsDNA, one strand shown
# T9 sequence: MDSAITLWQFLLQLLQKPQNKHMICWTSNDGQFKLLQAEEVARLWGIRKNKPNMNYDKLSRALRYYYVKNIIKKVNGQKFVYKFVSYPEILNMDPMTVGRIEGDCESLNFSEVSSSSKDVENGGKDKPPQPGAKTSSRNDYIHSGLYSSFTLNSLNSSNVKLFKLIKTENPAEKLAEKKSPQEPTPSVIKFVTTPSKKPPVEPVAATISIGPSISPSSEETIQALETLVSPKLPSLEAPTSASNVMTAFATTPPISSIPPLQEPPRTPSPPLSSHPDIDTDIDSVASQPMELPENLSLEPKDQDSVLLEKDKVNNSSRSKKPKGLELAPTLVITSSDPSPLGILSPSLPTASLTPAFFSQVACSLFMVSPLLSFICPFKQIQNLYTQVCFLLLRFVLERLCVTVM
# Outline: as §1
# ETV2 = molecular target: T10, ETV2 (Homo sapiens, UniProt O00321 1-342); conditions: protein: recombinant; tags: N-terminal GST; dsDNA, one strand shown
# T10 sequence: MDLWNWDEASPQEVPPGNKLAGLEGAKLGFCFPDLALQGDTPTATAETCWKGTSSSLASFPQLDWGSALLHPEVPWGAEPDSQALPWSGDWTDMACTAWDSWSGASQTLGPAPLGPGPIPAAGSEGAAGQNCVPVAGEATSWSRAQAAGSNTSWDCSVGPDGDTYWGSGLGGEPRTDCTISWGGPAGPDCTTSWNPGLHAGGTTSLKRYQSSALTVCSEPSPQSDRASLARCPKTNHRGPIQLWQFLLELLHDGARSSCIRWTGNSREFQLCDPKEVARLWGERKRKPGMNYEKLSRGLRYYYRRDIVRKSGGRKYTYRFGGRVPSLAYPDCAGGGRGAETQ
# Outline: as §1
# ELF3 = molecular target: T11, ELF3 (Homo sapiens, UniProt P78545 1-371); conditions: protein: recombinant; tags: N-terminal GST; dsDNA, one strand shown
# T11 sequence: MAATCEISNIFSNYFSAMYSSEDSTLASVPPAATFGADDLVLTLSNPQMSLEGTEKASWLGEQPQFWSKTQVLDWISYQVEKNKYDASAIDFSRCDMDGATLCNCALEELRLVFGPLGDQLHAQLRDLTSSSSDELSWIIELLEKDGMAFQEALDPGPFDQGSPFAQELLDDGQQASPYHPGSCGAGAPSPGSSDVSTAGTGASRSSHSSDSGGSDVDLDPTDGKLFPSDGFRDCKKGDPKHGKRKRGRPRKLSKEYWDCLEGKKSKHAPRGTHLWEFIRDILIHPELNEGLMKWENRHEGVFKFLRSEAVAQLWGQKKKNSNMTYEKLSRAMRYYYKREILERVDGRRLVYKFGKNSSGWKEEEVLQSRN
# Outline: as §1
# CRX = CRX (Homo sapiens, UniProt O43186 1-299); conditions: protein: recombinant; tags: N-terminal GST; dsDNA, one strand shown
# Outline: as §1
# ETV1 = ETV1 (Homo sapiens, UniProt P50549 1-477); conditions: protein: recombinant; tags: N-terminal GST; dsDNA, one strand shown
# Outline: as §1
# Sequence of SPIB (Q01892 whole entry): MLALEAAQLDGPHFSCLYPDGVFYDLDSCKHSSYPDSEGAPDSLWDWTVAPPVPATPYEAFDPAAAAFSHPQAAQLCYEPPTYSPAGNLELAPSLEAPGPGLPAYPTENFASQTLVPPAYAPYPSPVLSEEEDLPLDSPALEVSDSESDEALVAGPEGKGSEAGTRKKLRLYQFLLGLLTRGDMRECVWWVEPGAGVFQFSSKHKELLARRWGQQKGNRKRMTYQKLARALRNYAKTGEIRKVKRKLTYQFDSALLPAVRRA
# Sequence of ELF4 (Q99607 whole entry): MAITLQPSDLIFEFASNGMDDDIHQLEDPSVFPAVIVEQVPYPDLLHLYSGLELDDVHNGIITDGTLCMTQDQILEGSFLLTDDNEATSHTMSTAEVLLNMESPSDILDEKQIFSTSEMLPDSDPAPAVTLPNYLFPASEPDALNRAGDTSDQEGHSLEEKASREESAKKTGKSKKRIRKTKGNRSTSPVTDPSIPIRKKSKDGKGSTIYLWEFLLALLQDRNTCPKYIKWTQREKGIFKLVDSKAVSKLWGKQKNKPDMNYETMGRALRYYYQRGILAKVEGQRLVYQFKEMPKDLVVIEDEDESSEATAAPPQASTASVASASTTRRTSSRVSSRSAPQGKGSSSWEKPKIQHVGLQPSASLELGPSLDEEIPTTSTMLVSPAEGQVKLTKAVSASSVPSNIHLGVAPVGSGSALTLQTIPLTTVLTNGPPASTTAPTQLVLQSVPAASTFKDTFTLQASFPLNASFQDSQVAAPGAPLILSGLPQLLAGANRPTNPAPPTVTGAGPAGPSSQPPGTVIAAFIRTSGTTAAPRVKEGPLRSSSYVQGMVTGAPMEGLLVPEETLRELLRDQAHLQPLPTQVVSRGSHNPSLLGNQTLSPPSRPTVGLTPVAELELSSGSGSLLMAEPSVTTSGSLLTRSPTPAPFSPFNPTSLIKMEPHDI
# Sequence of CRX (O43186 whole entry): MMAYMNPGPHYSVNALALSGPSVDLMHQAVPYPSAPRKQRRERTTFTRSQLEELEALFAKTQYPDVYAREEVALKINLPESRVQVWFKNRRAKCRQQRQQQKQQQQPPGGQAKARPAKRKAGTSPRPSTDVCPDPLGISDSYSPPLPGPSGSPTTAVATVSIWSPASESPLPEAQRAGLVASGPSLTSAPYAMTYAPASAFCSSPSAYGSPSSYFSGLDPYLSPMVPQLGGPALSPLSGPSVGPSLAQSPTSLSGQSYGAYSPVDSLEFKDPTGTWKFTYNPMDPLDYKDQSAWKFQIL
# Sequence of ETV5 (P41161 whole entry): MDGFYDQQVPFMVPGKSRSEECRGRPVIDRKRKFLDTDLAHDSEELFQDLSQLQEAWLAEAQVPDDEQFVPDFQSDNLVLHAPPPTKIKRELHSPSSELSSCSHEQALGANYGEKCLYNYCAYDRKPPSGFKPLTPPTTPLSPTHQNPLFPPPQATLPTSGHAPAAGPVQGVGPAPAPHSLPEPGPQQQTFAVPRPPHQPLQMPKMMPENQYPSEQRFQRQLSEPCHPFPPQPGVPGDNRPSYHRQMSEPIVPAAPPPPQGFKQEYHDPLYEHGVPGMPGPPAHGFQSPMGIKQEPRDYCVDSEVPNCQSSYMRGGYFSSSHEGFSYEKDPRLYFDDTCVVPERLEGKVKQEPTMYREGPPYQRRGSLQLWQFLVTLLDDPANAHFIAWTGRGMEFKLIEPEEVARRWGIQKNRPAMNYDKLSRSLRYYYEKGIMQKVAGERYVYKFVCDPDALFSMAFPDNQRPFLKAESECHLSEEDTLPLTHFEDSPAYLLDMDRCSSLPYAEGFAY
# Sequence of ELF1 (P32519 whole entry): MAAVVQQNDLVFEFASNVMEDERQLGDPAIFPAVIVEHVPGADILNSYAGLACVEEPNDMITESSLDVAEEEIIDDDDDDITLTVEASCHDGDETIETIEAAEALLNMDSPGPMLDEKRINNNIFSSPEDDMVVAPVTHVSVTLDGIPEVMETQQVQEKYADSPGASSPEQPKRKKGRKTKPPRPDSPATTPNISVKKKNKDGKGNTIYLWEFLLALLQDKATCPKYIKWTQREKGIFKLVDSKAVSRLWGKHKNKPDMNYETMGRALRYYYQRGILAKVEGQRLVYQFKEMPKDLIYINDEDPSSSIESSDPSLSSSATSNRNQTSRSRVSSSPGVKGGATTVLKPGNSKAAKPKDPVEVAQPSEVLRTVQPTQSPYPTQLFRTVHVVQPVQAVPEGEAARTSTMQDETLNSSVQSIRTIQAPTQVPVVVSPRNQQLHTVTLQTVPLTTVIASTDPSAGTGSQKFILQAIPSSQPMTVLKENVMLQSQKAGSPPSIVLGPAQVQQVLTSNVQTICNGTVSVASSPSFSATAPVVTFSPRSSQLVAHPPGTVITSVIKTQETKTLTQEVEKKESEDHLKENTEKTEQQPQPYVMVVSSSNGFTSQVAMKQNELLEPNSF
# Sequence of HSF1 (Q00613 whole entry): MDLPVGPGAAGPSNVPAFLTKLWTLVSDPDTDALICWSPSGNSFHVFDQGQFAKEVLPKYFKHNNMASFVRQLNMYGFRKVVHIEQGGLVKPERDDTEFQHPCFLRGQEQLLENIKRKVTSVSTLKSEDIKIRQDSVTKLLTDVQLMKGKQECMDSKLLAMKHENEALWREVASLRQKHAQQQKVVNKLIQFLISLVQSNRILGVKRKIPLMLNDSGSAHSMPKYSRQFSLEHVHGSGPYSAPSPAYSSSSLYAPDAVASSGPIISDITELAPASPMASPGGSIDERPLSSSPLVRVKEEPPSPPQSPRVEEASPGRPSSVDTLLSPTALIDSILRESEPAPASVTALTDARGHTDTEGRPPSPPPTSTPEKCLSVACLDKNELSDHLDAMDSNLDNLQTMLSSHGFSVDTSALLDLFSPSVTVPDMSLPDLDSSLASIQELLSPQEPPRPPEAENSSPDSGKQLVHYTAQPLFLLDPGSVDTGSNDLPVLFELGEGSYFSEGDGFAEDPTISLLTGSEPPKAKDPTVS
# Sequence of ETV1 (P50549 whole entry): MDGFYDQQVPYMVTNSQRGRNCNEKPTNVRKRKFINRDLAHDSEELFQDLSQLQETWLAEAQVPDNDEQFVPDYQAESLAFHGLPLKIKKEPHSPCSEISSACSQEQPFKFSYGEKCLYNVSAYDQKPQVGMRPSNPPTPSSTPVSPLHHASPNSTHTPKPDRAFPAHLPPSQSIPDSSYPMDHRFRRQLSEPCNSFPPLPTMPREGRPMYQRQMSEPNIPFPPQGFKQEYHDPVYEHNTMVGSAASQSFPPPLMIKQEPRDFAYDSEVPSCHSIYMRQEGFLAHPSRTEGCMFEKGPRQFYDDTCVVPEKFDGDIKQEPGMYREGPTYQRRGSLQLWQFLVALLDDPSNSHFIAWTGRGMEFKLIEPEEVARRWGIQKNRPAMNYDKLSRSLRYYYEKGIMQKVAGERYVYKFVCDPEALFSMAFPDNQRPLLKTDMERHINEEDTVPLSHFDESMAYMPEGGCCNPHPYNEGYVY
sequence,measurement,setting,value
GCTACT,binding signal,FLI1,"1.37 fold enrichment (6-mer frequency, TF over GST control)"
same,binding signal,ELK1,"1.25 fold enrichment (6-mer frequency, TF over GST control)"
same,binding signal,GABPA,"1.32 fold enrichment (6-mer frequency, TF over GST control)"
same,binding signal,ERG,"1.38 fold enrichment (6-mer frequency, TF over GST control)"
same,binding signal,ELF1,"1.35 fold enrichment (6-mer frequency, TF over GST control)"
same,binding signal,EHF,"1.33 fold enrichment (6-mer frequency, TF over GST control)"
same,binding signal,SPI1,"1.27 fold enrichment (6-mer frequency, TF over GST control)"
same,binding signal,SPIB,"1.23 fold enrichment (6-mer frequency, TF over GST control)"
same,binding signal,ELK3,"1.29 fold enrichment (6-mer frequency, TF over GST control)"
same,binding signal,FEV,"1.43 fold enrichment (6-mer frequency, TF over GST control)"
same,binding signal,ETV5,"1.39 fold enrichment (6-mer frequency, TF over GST control)"
same,binding signal,HSF1,"1.07 fold enrichment (6-mer frequency, TF over GST control)"
same,binding signal,SPIC,"1.3 fold enrichment (6-mer frequency, TF over GST control)"
same,binding signal,ELF4,"1.28 fold enrichment (6-mer frequency, TF over GST control)"
same,binding signal,ELK4,"1.38 fold enrichment (6-mer frequency, TF over GST control)"
same,binding signal,ETV2,"1.17 fold enrichment (6-mer frequency, TF over GST control)"
same,binding signal,ELF3,"1.47 fold enrichment (6-mer frequency, TF over GST control)"
same,binding signal,CRX,"1.09 fold enrichment (6-mer frequency, TF over GST control)"
same,binding signal,ETV1,"1.32 fold enrichment (6-mer frequency, TF over GST control)"
